NSD2 HMT inh: NSD2 (human) methyltransferase inhibition; 0.54% of 310,000 active; AID 743445; inhibition, % at 12.5 µM; NSD2 peptide methylation, AlphaScreen, 120 min; in the data active = inhibition above about 50%
CASP6 VEID inh: caspase-6 (human) enzyme inhibition; P55212; purified caspase-6, Z-VEID-R110 cleavage fluorescence; inhibition, % at 12.5 µM; 0.53% of 350,000 active;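 active = mean inhibition across replicates at least about 35%, with every replicate also reaching that limit, limit read from the data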;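 also: 0% = median of neutral control wells and 100% = no fluorescence left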
Target sequence (P55212 24-179 limits assumed): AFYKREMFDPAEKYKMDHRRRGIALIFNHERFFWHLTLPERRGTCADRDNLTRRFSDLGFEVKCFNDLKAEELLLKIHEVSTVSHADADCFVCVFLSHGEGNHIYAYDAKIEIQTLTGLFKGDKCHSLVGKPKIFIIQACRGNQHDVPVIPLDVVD
Target sequence (P55212 194-293 limits assumed): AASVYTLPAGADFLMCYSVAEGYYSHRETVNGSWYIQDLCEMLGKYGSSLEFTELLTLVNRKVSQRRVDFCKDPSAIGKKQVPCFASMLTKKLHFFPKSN
ALR H2O2 inh: blocks human ALR sulfhydryl oxidase activity | AID 485317 | inhibition, % (test concentration not listed) | purified ALR, DTT oxidation, H2O2 HRP-luminol luminescence | 3.8% of 290,000 active;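 active = mean replicate inhibition above about 79%, with every replicate also reaching it, limit read from the data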
Target sequence (P55789 whole entry, looked up): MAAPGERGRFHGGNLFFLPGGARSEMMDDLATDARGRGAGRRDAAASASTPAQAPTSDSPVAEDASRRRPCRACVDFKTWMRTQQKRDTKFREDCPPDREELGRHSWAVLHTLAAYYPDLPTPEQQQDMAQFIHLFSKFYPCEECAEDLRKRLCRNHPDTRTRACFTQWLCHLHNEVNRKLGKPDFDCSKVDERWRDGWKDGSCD
Env fusion inh: inhibitors of HIV Env-mediated cell fusion. HeLa-JRFL Env/CEM21 cell fusion, luciferase. inhibition, % at 12.3 µM. 1.1% of 360,000 active. AID 651610;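 active = mean replicate inhibition score of at least 50 and every replicate individually at or above 50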;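 also: 0% = plate neutral controls and 100% = maraviroc near 300 nM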
CFTR F508del cor: correctors of CFTR F508del function in bronchial epithelial cells | CFBE cells, YFP halide quenching; stimulated with forskolin plus potentiator P3; % fluorescence drop versus neutral controls | activity (quench increase), % at 7.58 µM | 0.36% of 350,000 active | AID 720511;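 active = mean added fluorescence quench of at least 8% versus neutral control, with both replicates also reaching 8%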;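 also: cells transiently co-express mutant CFTR-F508del with the halide-sensitive YFP; corrector assay measuring rescue of mutant channel to the surface after 24 h compound exposure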
PglD DTNB: blocks C. jejuni PglD acetyltransferase activity; inhibition, % at 12.5 µM; 0.098% of 360,000 active; purified PglD enzyme, DTNB colorimetric CoA detection; in the data active = inhibition above about 16%, passing the limit was not always enough
* = called active by the depositor; nt = no result given; [ ] = another dose, or the depositor's remark. Most compounds without a hit are left out; they make up all but 4.1% or so of the library.

SMILES | NSD2 HMT inh | CASP6 VEID inh | ALR H2O2 inh | Env fusion inh | CFTR F508del cor | PglD DTNB
O=C(NC1CCN(Cc2ccccc2)CC1)c1cccc(S(=O)(=O)Nc2ccc(SC(F)F)cc2)c1 | -0.4 | -1.4 | 99.0* | 8.6 | 4.8 | nt
Cc1c(O)nc(SCC(=O)Nc2cccc(C(F)(F)F)c2)n(-c2ccccc2)c1=O | 0.9 | 1.5 | 99.4* | 2.0 | 3.3 | -3.5
Cc1noc(C)c1S(=O)(=O)N(C)C[C@H]1OCCCC[C@H](C)Oc2ccc(NC(=O)Nc3ccc4c(c3)OCO4)cc2C(=O)N([C@@H](C)CO)C[C@@H]1C | nt | nt | nt | 59.9*[16.7 µM] | 3.2 | 0.6
CCS(=O)(=O)NCC[C@H]1CC[C@H](NC(=O)C2CCCC2)[C@@H](CO)O1 | nt | 0.4 | nt | -22.1[16.7 µM] | 3.5 | 1.9
Cc1ccc(S(=O)(=O)N[C@@H]2C=C[C@H](CC(=O)NCCN3CCCCC3)O[C@H]2CO)cc1 | nt | -9.8 | nt | -14.3[16.7 µM] | -1.1 | -1.5
N#Cc1c(SCC(=O)Nc2cccc(C(F)(F)F)c2)sc2c(O)cc(=O)[nH]c12 | nt | 1.8 | 99.4* | 14.6 | 2.8 | 5.3
CC(=O)Nc1cccc(NC(=O)c2cc([N+](=O)[O-])ccc2N2CCCCC2)c1 | 1.5 | 35.7* | nt | 2.7 | 3.7 | -1.9
CO[C@@H]1CN(C)C(=O)c2cc(NC(=O)CC(F)(F)F)ccc2OC[C@@H](C)N(C(=O)C2CCOCC2)C[C@H]1C | nt | nt | nt | 5.1[16.7 µM] | 0.5 | 3.4
O=C(/C=C/c1ccco1)NCc1ccc(F)cc1 | 3.1 | 2.9 | 0.4 | -6.3 | 0.0 | nt
COc1cc(/C(C)=N/N2CCN(c3ccccc3OC)CC2)ccc1O | 4.5 | 2.3 | 98.9* | -0.8 | 1.4 | -7.1
O=C(CSC1=NS(=O)(=O)c2cc(Cl)ccc2N1)Nc1cccc(F)c1 | 0.6 | -1.1 | 98.1* | -20.6 | 0.2 | -0.3
CCOC(=O)Nc1ccc2c(c1)ncn2C1CCCCC1 | -4.1 | nt | 83.6* | nt | nt | 4.9
COC(=O)C1=C(C)N(CC2CC2)C(=O)N[C@H]1c1ccc(Br)cc1 | nt | -1.8 | 4.9 | 77.5* | 0.9 | nt
O=C1c2ccccc2C(Nc2ccc3c(c2)OCO3)N1Cc1ccco1 (configuration not stated) | nt | 1.1 | 99.0* | nt | 0.6 | 2.4
COc1ccccc1C(=O)N1C[C@H]2[C@@H](c3ccccc31)[C@H](CO)N2C(=O)C1CCCC1 | nt | 0.4 | nt | nt | 4.8 | -1.4
C[C@H](O)[C@@H]1C(=O)N2CCc3c([nH]c4cccc(-c5ccccc5)c34)[C@@H]2C[C@@H]1N(C)C(=O)OCc1ccccc1 | nt | -2.7 | nt | 71.2* | -0.7 | nt
O=C(N/N=C/c1cccn1-c1cccc(C(=O)O)c1)Nc1ccccc1 | 24.1 | nt | 97.2* | -17.5 | nt | nt
COc1ccc(NC(=O)C2CCN(c3nc(-c4ccc(OC)cc4)no3)CC2)cc1 | nt | -2.0 | 21.2 | 12.0 | 0.3 | -5.6
CCC(=O)N1CC(=O)N2[C@H](CO)[C@H](c3ccc(C#Cc4cccc(OC)c4)cc3)[C@H]2C1 | nt | -0.6 | nt | nt | 0.7 | nt
COc1ccc(N2CCN(CC(=O)Nc3ccc(C)c(C)c3)CC2)cc1 | 10.4 | -0.6 | 98.0* | 11.9 | -2.4 | -3.6
COc1cc(/C=C/C(=O)OCC(=O)N2CCC(Cc3ccccc3)CC2)ccc1O | 2.3 | 0.3 | 41.4 | 11.5 | nt | -4.0
O=C(O)COc1ccccc1O | -1.5 | nt | 42.8 | -20.4 | nt | -3.1
C[n+]1c(-c2ccccc2)cc2c(=Cc3ccc([N+](=O)[O-])cc3)c3ccccc3n21 | -0.6 | 82.7* | nt | -369.2 | -0.2 | nt
O=C(Nc1nnc(-c2cccnc2)o1)c1cccc([N+](=O)[O-])c1 | 4.9 | nt | 89.6* | nt | nt | nt
C[C@H]1CN([C@@H](C)CO)S(=O)(=O)c2ccc(-c3cccc(F)c3)cc2O[C@@H]1CN(C)C(=O)C1CC1 | nt | 6.5 | nt | 2.1[16.7 µM] | -3.3 | 1.2
SMILES | NSD2 HMT inh | CASP6 VEID inh | ALR H2O2 inh | Env fusion inh | CFTR F508del cor | PglD DTNB
C[C@H]1CN([C@@H](C)CO)S(=O)(=O)c2ccc(C#CC3CC3)cc2O[C@@H]1CN(C)C | nt | -0.4 | nt | 18.9[16.7 µM] | -2.7 | -2.3
Nc1ccc(C(=O)Nc2nc3ccccc3s2)cc1 | nt | 2.2 | 94.3* | -447.9 | 3.5 | -5.3
C[C@H]1CN([C@@H](C)CO)C(=O)c2cc(NC(=O)C3CC3)ccc2O[C@H]1CN(C)C(=O)Nc1ccc(C(F)(F)F)cc1 | nt | 1.7 | nt | nt | -0.5 | -0.8
COC(=O)C[C@H]1C=C[C@H](NC(=O)c2ccccn2)[C@@H](CO)O1 | nt | -0.9 | nt | 71.6* | 0.3 | nt
COc1cccc(NC(=O)CSc2nnc(Cc3cccs3)n2-c2ccc(C)cc2)c1 | 6.4 | nt | -5.9 | 84.2* | nt | -3.9
O=C(C[C@H]1CC[C@@H](NC(=O)NC2CCCC2)[C@@H](CO)O1)NCc1ccc(F)cc1 | nt | -1.8 | nt | 4.0[16.7 µM] | -3.8 | 0.3
COc1ccc(N2Cc3cccc(C(=O)NC(C)CCc4ccco4)c3C2=O)cc1 (configuration not stated) | nt | 2.3 | 98.5* | 14.0 | 0.9 | 6.0
CN1CCN(C(=O)C[C@H]2C[C@@H]3c4cc(NC(=O)C5CCC5)ccc4O[C@@H]3[C@@H](CO)O2)CC1 | nt | -2.2 | nt | 0.1[16.7 µM] | 1.1 | -1.9
CC(C)NC(=O)N[C@@H]1C=C[C@@H](CC(=O)N2CCCCC2)O[C@H]1CO | nt | 1.0 | nt | 4.7[16.7 µM] | 2.0 | -0.8
CCCN1[C@@H]2Cn3c(ccc(-c4ccc(F)cc4)c3=O)[C@H]1[C@@H](C(=O)NCCc1cn(C)cn1)[C@@H]2CO | nt | nt | nt | nt | -0.2 | 2.6
Cc1cc(C(=O)NNC(=O)c2ccc(Cl)c(S(N)(=O)=O)c2)c(C)o1 | -0.8 | -3.0 | nt | 2.5 | 8.7* | -3.2
O=C(O)c1ccc(N2C(=O)CC(SC(=Nc3ccccc3)Nc3ccccc3)C2=O)cc1 (configuration not stated) | -3.5 | 1.7 | 6.9 | nt | -1.6 | nt
Cc1nn(-c2ccccc2)c(C)c1-c1cc(C(=O)N/N=C/c2cccnc2)[nH]n1 | -0.3 | nt | -1.5 | -38.8 | 2.8 | nt
COC(=O)c1ccc2nc(-c3ccc(S(C)(=O)=O)cc3)cn2c1 | -4.5 | -0.7 | 1.4 | -3.9 | -0.1 | -3.8
O=C1[C@H]2[C@@H](c3ccc(F)cc3)N3C(=O)N(c4ccccc4)C(=O)[C@@]3(Cc3ccccc3)[C@H]2C(=O)N1C1CCCCC1 | nt | -2.7 | -5.2 | 107.2* | 1.2 | -6.0
CCOc1ccc(S(=O)(=O)Nc2cc(NS(=O)(=O)c3ccc(OCC)cc3)cc(C(=O)O)c2)cc1 | 25.1 | 70.1* | 4.9 | nt | 1.2 | 0.8

Source: PubChem BioAssay (Broad Institute)
